MCF10A rerep: DNA re-replication induction in MCF 10a cells. hit rate 2.9% among 350,000. AID 624296. MCF 10A DNA re-replication, Hoechst nuclear intensity, 48 h. Potency, µM (highest dose often 46.1 µM), inactives show top-dose activity, positive = re-replication, actives largely listed as activators; note: potency is the fitted concentration of half-maximal effect; % of control where 0% means no effect; nearly all actives have a fitted effect of over 50% in size
PINK1 modulator: changes PINK1 expression. PINK1 immunofluorescence, high-content cytometry, 24 h. Potency, µM (top dose mostly 76.6 µM), for inactives: top-dose activation (PINK1 increase), usual class: activators. hit rate 0.2% among 410,000. AID 624263; active = well fitted activation curve with a large enough effect; inconclusive = small, poorly fitted or top-dose-only effect; cell line not stated here; note: potency is the fitted concentration of half-maximal effect; % of control where 0% means no effect; nearly all actives have a fitted effect of over 65% in size
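Stable cell line, 250 cells/well, 12 h attachment; compounds pinned at 5 concentrations, 24 h; CCCP control. Fixed with nuclear dye, primary antibodies 12 h at 10 degrees C, secondary plus cell stain; laser-scanning cytometer read.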
IL1B secr inh: inflammasome signaling inhibition, IL-1 beta readout | activity change, % at 57.5 µM | THP-1 LPS/ATP IL-1B secretion, AlphaLISA, 16 h; hits give low values | hit rate 4.7% among 360,000; in the data active = activity change below about -50%; inconclusive = mostly about -30% to -49%; note: % is set by controls: 0 for no effect and ±100 for the full control effect
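THP-1 cells pretreated 1 hr with compounds (up to 57.5 uM final), then stimulated with LPS (250 ng/mL final) plus ATP (1.25 mM final); secreted IL-1B measured by AlphaLISA after 16 hr, decreased signal indicating inhibition.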
ATXN2 expr inh: ATXN2 expression inhibition | hit rate 0.72% among 360,000 | HEK-293 ATXN2-luciferase reporter, luminescence, 24 h | Potency, µM (top dose mostly 57 µM), without a hit: at the highest dose activity change, negative = inhibition, most hits filed as inhibitors; note: potency is the fitted concentration of half-maximal effect; % is set by controls: 0 for no effect and ±100 for the full control effect; nearly all actives have a fitted effect of over 55% in size
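ATXN2-luciferase reporter cells (luciferase flanked by upstream and downstream ATXN2 gene portions) were treated 24 h at 37 °C with compounds at up to 57 uM. SteadyGlo luminescence gave expression; GF-AFC fluorescence gave viability.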
S2 tox: cell viability loss in ATXN counter-screen. S2 cells (HEK-293 line with an ATXN2-luciferase reporter) viability, CellTiter-Fluor protease fluorescence, 24 h. Potency, µM (doses to about 56.7 µM), hits mostly cytotoxic. AID 651635. hit rate 0.49% among 400,000; note: potency is the fitted concentration of half-maximal effect; nearly all actives have a fitted effect of over 40% in size
SW480 rereplic: DNA re-replication induction in SW480 cells. SW480 DNA re-replication, Hoechst DNA content imaging, 48 h. AID 624297. Potency, µM (doses to about 46.1 µM), inactives show at the top dose re-replication activation, hits mostly activators. hit rate 1.8% among 340,000; note: potency is the fitted concentration of half-maximal effect; % of control where 0% means no effect; nearly all actives have a fitted effect of over 55% in size
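250 cells/well; 23 nL cpd via pin tool; 48 hr, 37 C, 5% CO2; Hoechst 40 min; imager read of total nuclear intensity, ex 405/em 500-530 nm.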
The depositor's hits bear a star; i = inactive; ? = inconclusive; / = no result given; [ ] = remark or other dose. The list is not random: actives were taken first. Their share in the collection is about 7.1%. Unless noted, calls come from the whole dose curve; as a rule, active = well fitted curve in the direction sought with a large enough effect; inconclusive = small, poorly fitted or top-dose-only effect, or another doubt; inactive = no such curve, though single readings can be large; an effect the other way counts as inactive or inconclusive.

SMILES	MCF10A rerep	PINK1 modulator	IL1B secr inh	ATXN2 expr inh	S2 tox	SW480 rereplic
Cc1ccc(-c2nc3cc(C(C)C)ccc3o2)cc1NC(=O)c1cc([N+](=O)[O-])ccc1N1CCOCC1	/	3%	/	86%	i	/
Cc1ccnc(N=Cc2nc(-c3ccccc3Br)oc2O)c1	-1%	1%	1	/	?	-192%
Cc1ccc(Nc2nc(N)nc(-c3oc4ccccc4c3C)n2)cc1	?	8%	54	/	i	?
CC(=O)Nc1ccc(C(=O)Nc2cccc(S(=O)(=O)N(C)c3ccccc3)c2)cc1	5%	2%	8	?	i	-23%
CCN(CC)CCCn1c2c(c(SCC(=O)Nc3ccc(OC(F)(F)F)cc3)nc1=O)CCC2	?	3%	-69*	-15%	?	19%
COc1ccc(/C=N/NC(=O)CCSc2nc3ccccc3s2)cc1	?	1%	?	-28%	i	10µM*
COc1ccc(-n2c(-c3ccc(Br)cc3)c[n+]3c2SC(C)C3)cc1 (configuration not stated)	-1%	6%	-97*	-27%	i	4%
Cc1ccc(N(CC(=O)Nc2cc(C)ccc2C)S(=O)(=O)c2c(C)noc2C)cc1	/	3%	/	?	?	/
O=C(c1cc(COc2ccc(F)cc2F)on1)N1CC2C[C@@H]3CC1C[C@H](C2)C3	?	?	-98*	16%	i	?
OC1Cc2ccccc2C1Nc1cccc(C(F)(F)F)c1 (configuration not stated)	-1%	9%	-66*	-4%	i	3%
CN1N=C(N)c2cn([C@@H]3O[C@H](COP(=O)(O)O)[C@@H](O)[C@@H]3O)c3ncnc1c23	/	/	/	71%	/	/
CCN(CC)CCNCc1cc(Cl)ccc1OCc1ccccc1F	3%	-1%	-90*	-37%	i	5%
COc1ccccc1-c1nnc(SCC(=O)Nc2ccc(Cl)cc2Cl)o1	-3%	3%[38.3 µM]	10	2%	i	-2%
O=C(CSc1c2c(nc3cc(Cl)ccc13)CCCC2)NCc1ccco1	?	-1%	-66*	-5%	i	?
Cc1onc(-c2ccccc2)c1CNC(=O)Nc1cccc(Cl)c1	?	?	-66*	-31%	i	2%
Cc1nc([N+](=O)[O-])c(NCCO)n1Cc1ccccc1	-6%	-1%	-4	23%	i	-4%
Cc1ccc2c(=O)cc(C(=O)NCc3ccccc3)oc2c1	/	1%	/	-10%	?	/
O=C(c1cnc(N2CCN(c3ncccn3)CC2)c2ccccc12)N1CCN(c2ccccn2)CC1	?	0%	-66*	-15%	i	-7%
COc1cc(/C=N\NC(=O)c2ccc(-c3ccccc3)cc2)cc(OC)c1O	?	6%	?	-19%	i	0%
Cc1cnc(NC(=O)c2nn(C)cc2[N+](=O)[O-])s1	4.1µM*	-3%	-94*	14%	i	3.7µM*
S=C(NCCc1ccccc1)NC1CC2CCC(C1)N2Cc1ccccc1 (configuration not stated)	6%	8%	-60*	-26%[11.3 µM]	i	3%
COc1cccc(/C=N/NC(=O)CSCC(=O)Nc2ccccc2)c1O	11%	1%[38.3 µM]	152	28µM*	i	?
CCOC(=O)c1c(NC(=O)C2=C(C)NC(=S)NC2c2ccc(F)cc2F)sc(C)c1C (configuration not stated)	?	-1%	?	-14%	?	?
COC(=O)/C=c1\sc2ncnn2c1=O	11µM*	-1%	-4	-2%	i	-11%[9.22 µM]
CN(C)S(=O)(=O)c1cccc(NC(=O)c2cccc(NS(=O)(=O)c3ccccc3)c2)c1	20%	0%	-60*	-21%	i	-2%

From PubChem BioAssay
